{"source": "PubChem BioAssay AID1347416", "about": "(National Center for Advancing Translational Sciences (NCATS), 2020)", "note": "Hit rate of the full screen: of about 4,100 compounds, about 1,600 (39%) were called active. About 25% were inconclusive and are not listed. The call rests on the fitted dose curve; in most records, active means well fitted inhibition curve with a large enough effect; inconclusive means small, poorly fitted or top-dose-only effect; inactive means no such curve, though single readings can be large or run the other way. Some of the results follow. Potency means the concentration at half of the fitted maximal effect.", "data": [{"experiment": "qHTS Validation assay for Inhibitors of Plasmodium falciparum Dd2 growth in vitro; further: nearly all actives have a fitted effect of over 70% in size", "settings": "P. falciparum Dd2 in RBCs, SYBR Green growth, 72 h; series mostly up to 28.7 µM", "description": "Malaria, a parasitic disease spread to humans through the bite of a Plasmodium infected Anopheles mosquito, continues to be a global health burden affecting millions of people, with an estimated 228 million cases and 405,000 deaths in 2018. Concerns about safety and limitations of current antimalarial treatments strongly emphasize the need to develop new therapeutic options. The scarce number of chemotypes and validated drug targets with efficacy against the liver stage, have hindered development of new antimalarials. To address this, a chemoprophylactic drug discovery effort was conducted through a combined phenotypic high-throughput asexual blood stage and liver stage screen, providing a robust foundation to identify liver-stage active lead chemotypes. Compounds were initially screened against Plasmodium falciparum Dd2 strain parasites using a in vitro SYBRGreen-1 based 72 hr proliferation assay to identify novel chemotypes to advance to liver stage assays. NIH/NCATS Early Translation Branch Assay Submitter (PI): Anton Simeonov Ph.D.\n[…] Assay Protocol: PROTOCOL TABLE (as described by Inglese et al., 2007) SEQUENCE No. (e.g., 1, 2, 3, etc.); PARAMETER (e.g., Cells, Incubation, Reagent, etc.); VALUE; DESCRIPTION SEQUENCE, Parameter, Description 1; Reagent; 3 uL complete malaria growth medium, 1536 TC treated Black clear bottom plate 2; Controls; 23 nL positive control artesunate (300 nM final) to column 1; Neutral control DMSO to columns 2-4 3; Compound; 23 nL of compounds in dose response concentration (29 uM to 0.5 nM final) 4; Reagent; 5 uL malaria infected red blood cells (2.5% hematocrit final, 0.3% parasitemia 5; Time; 72 hours at 37C (5% O2, 5% CO2, 90% N2; 95% Rh) 6; Reagent; 2 uL lysis buffer/SYBRGreen-1, 25 sec shake immediately following dispense 7; Time; ~16 hours at 37C (5% O2, 5% CO2, 90% N2; 95% Rh) 8; Detector; EnVision (PerkinElmer) bottom read at 485/14nm excitation and 535/25 nm emission NOTES (numbers refer to sequence above): 1; Complete Malaria Growth Media: 1X RPMI-1640 w/L-glutamine, 5.5g/L Albumax II, 367 uM Hypoxanthine, 25 mM HEPES, 0.25% Sodium Bicarbonate, 35 uM Gentamicin sulfate 2; Controls were added using the Kalypsis Pintool (Wako USA) equipped with 1536 pinhead 3; Compounds were added in a 7-point, titration with a high final concentration of 29 uM by Pintool from seven inter-plate titrations of library plates and two DMSO control plates at the beginning and end (see Yasgar et al., 2008). 4; Red blood cells infected with Plasmodium falciparum Dd2 parasites were used. 6; Lysis buffer: 20 mM Tris-HCl, 10 mM EDTA, 0.16% Saponin, 1.6% Triton-X, 10X SYBR Green. REFERENCE: Inglese J, Shamu CE, Guy RK. 2007. Reporting data from high-throughput screening of small-molecule libraries. Nat Chem Biol. doi:10.1038/nchembio0807-438 Yasgar A, Shinn P, Jadhav A, Auld D, Michael S, Zheng W, Austin CP, Inglese J, Simeonov A. 2008. Compound Management for Quantitative High-Throughput Screening. J Lab Autom 13:79-89. doi:10.1016/j.jala.2007.12.004", "values": [{"compound": "CNC(=O)Oc1cccc(-c2cn3cc(OC(=O)NC)ccc3n2)c1", "Potency": "inactive"}, {"compound": "CCC(CC)c1cc([C@H]2CN3CC[C@H]2C[C@@H]3CNS(=O)(=O)c2cccs2)nc(-c2ccncc2)n1", "Potency": "2.37 µM (active)"}, {"compound": "CCC(CC)c1cc([C@H]2CN3CC[C@H]2C[C@@H]3COC(=O)Nc2ccc(C(C)(C)C)cc2)nc(-c2ccncc2)n1", "Potency": "2.11 µM (active)"}, {"compound": "CC(NCc1ccc(Cl)cc1Cl)C(O)c1ccccc1", "note": "(centres undefined)", "Potency": "4.73 µM (active)"}, {"compound": "Cn1nc(C2CCCCC2)cc1[C@H]1CN2CC[C@H]1C[C@@H]2CNC(=O)c1cccs1", "Potency": "13.7 µM (active)"}, {"compound": "Oc1cc2c(cc1CN1CCN(c3ccccc3)CC1)CCC2", "Potency": "3.35 µM (active)"}, {"compound": "CCC(CC)c1cc([C@H]2CN3CC[C@H]2C[C@@H]3CNC(=O)NCc2ccccc2)nc(-c2ccncc2)n1", "Potency": "4.22 µM (active)"}, {"compound": "Cc1noc(C)c1Cc1ccc(C(=O)N2[C@H]3CC[C@@H]2c2cnc(-c4ccccc4)nc2C3)o1", "Potency": "9.44 µM (active)"}, {"compound": "CN1Cc2ccccc2-n2ccnc2C12CCN(C(=O)c1cccc(C(F)(F)F)c1)CC2", "Potency": "inactive"}, {"compound": "CC(C)c1ccc(O)c(CN2CCN(c3ccccc3)CC2)c1", "Potency": "1.33 µM (active)"}, {"compound": "CCc1ccc(CN2CCN(Cc3cc(Br)ccc3O)CC2)cc1", "Potency": "2.11 µM (active)"}, {"compound": "COc1ccc(-c2cn(C[C@H]3C[C@@H]4CCN3C[C@@H]4C(=O)NCc3ccccc3)nn2)cc1", "Potency": "inactive"}, {"compound": "CN(C)CC1CSCCC1(O)c1ccccc1Cl", "note": "(centres undefined)", "Potency": "5.96 µM (active)"}, {"compound": "Cn1nccc1CN1CCC2(CC1)C(=O)Nc1ccccc12", "Potency": "inactive"}, {"compound": "O=C(Nc1ccccc1)OC[C@H]1C[C@@H]2CCN1C[C@@H]2c1cc(C2CCCC2)nc(-c2ccncc2)n1", "Potency": "1.68 µM (active)"}, {"compound": "CC[C@H]1CN2CC[C@H]1C[C@@H]2CNCc1ccc(SC)cc1", "Potency": "4.33 µM (active)"}, {"compound": "COc1cc2c(cc1OCc1ccccc1)N(C(=O)c1cc3ccccc3[nH]1)CC21CCN(C)CC1", "Potency": "0.944 µM (active)"}, {"compound": "COC1C(=O)N(c2cccc(F)c2)C12CCNCC2", "note": "(centres undefined)", "Potency": "10.6 µM (active)"}, {"compound": "CC(C)CCNC(=O)c1cc(C(=O)c2cc(F)ccc2O)cn(CCC(C)C)c1=O", "Potency": "2.11 µM (active)"}, {"compound": "CC(C(=O)c1c[nH]c2ccccc12)N1CCN(C(=O)c2ccco2)CC1", "note": "(centres undefined)", "Potency": "5.96 µM (active)"}, {"compound": "O=C(NC[C@H]1C[C@@H]2CCN1C[C@@H]2CN1CCC(Cc2ccccc2)CC1)c1ccccc1", "Potency": "7.69 µM (active)"}, {"compound": "CC(C)(C)c1ccc(O)c(CN2CCN(c3ccccc3)CC2)c1", "Potency": "1.5 µM (active)"}, {"compound": "COc1cc2c(cc1Oc1ccccc1)NC(=O)C21CCN(c2cnccn2)CC1", "Potency": "2.17 µM (active)"}, {"compound": "C#C[C@H]1CN2CC[C@H]1C[C@@H]2CNCc1ccc(F)c(F)c1", "Potency": "13.7 µM (active)"}, {"compound": "Oc1c(Cl)cc(Cl)cc1CN1CCN(Cc2ccccc2)CC1", "Potency": "0.668 µM (active)"}, {"compound": "O=C(Nc1ccc2n(c1=O)C[C@H]1C[C@@H]2CN(Cc2ccc(F)cc2)C1)c1cccs1", "Potency": "15.3 µM (active)"}, {"compound": "COc1cc2c(cc1OCc1ccccc1)N(C(=O)c1cc3ccccc3n1C)CC21CCN(C)CC1", "Potency": "2.11 µM (active)"}, {"compound": "O[C@H]1[C@H](NCC2CCCC2)[C@@H](c2ccccc2)C[C@H]1O", "Potency": "6.11 µM (active)"}, {"compound": "COc1ccc2ccc(O)c(CN3CC=C(c4ccccc4)CC3)c2c1", "Potency": "8.41 µM (active)"}, {"compound": "Clc1ccc(C(Cn2ccnc2)OCc2csc3c(Cl)cccc23)c(Cl)c1", "note": "(centres undefined)", "Potency": "2.37 µM (active)"}, {"compound": "C#C[C@H]1CN2CC[C@H]1C[C@@H]2CNCc1cccc(Cl)c1", "Potency": "4.85 µM (active)"}, {"compound": "Cc1cc(O)c(CN2CC=C(c3ccccc3)CC2)cc1C(C)C", "Potency": "0.335 µM (active)"}, {"compound": "COc1cc2c(cc1Oc1ccccc1)NC(=O)C21CCN(C(=O)c2ccccc2)CC1", "Potency": "inactive"}, {"compound": "COc1cccc(CC(=O)N2[C@H]3CC[C@@H]2c2cnc(-c4ccc(F)cc4)nc2C3)c1", "Potency": "inactive"}, {"compound": "COc1cccc([C@@H]2CCN(Cc3[nH]c4ccccc4c3C)C[C@H]2O)c1", "Potency": "1.5 µM (active)"}, {"compound": "CC(C)[C@@]1(NC(=O)[C@@H]2C[C@@H]3c4cccc5[nH]cc(c45)C[C@H]3N(C)C2)O[C@@]2(O)[C@@H]3CCCN3C(=O)[C@H](Cc3ccccc3)N2C1=O", "Potency": "2.37 µM (active)"}, {"compound": "CC(C)(C)c1ccc(NC(=O)OC[C@H]2C[C@@H]3CCN2C[C@@H]3c2cc(C3CCCC3)nc(-c3ccncc3)n2)cc1", "Potency": "2.11 µM (active)"}, {"compound": "N#Cc1nn(-c2c(Cl)cc(C(F)(F)F)cc2Cl)c(N)c1S(=O)C(F)(F)F", "note": "(centres undefined)", "Potency": "9.44 µM (active)"}, {"compound": "Cc1c2ccncc2c(C)c2c1[nH]c1ccccc12", "Potency": "3.35 µM (active)"}, {"compound": "C=CC1CN2CCC1CC2C(OC(C)=O)c1ccnc2ccc(OC)cc12", "note": "(centres undefined)", "Potency": "1.68 µM (active)"}, {"compound": "COc1cc2c(cc1OCC1CC1)NC(=O)C21CCN(C(=O)c2cccnc2)CC1", "Potency": "inactive"}, {"compound": "CCC(CC)c1cc([C@H]2CN3CC[C@H]2C[C@@H]3CNC(C)=O)nc(-c2ccncc2)n1", "Potency": "15.3 µM (active)"}, {"compound": "C[n+]1c(-c2ccccc2)cc(-c2ccc(Cl)cc2)cc1-c1ccccc1", "Potency": "6.68 µM (active)"}, {"compound": "CN1CCN(C[C@H]2CN3CC[C@H]2C[C@@H]3CNS(=O)(=O)c2ccccc2)CC1", "Potency": "inactive"}, {"compound": "CCC(CC)c1cc([C@H]2CN3CC[C@H]2C[C@@H]3CNC(=O)c2ccc(C)cc2)nc(-c2ccncc2)n1", "Potency": "10.6 µM (active)"}, {"compound": "COc1cc2c(cc1OCc1ccccc1)NC(=O)C21CCN(c2ccccn2)CC1", "Potency": "15.3 µM (active)"}, {"compound": "Oc1c(Br)cc(Br)cc1CN1CCN(Cc2ccccc2)CC1", "Potency": "1.06 µM (active)"}, {"compound": "CCC(CC)c1cc([C@H]2CN3CC[C@H]2C[C@@H]3CNS(=O)(=O)c2ccccc2C#N)nc(-c2ccncc2)n1", "Potency": "1.5 µM (active)"}, {"compound": "COC(=O)C1=C(c2ccc(OC)c(OC)c2)C[C@@H]2CC[C@H]1N2C(=O)NCc1cccc2ccccc12", "Potency": "3.35 µM (active)"}]}]}
